This is a sample that favours compounds with a hit; in the whole collection about 3.6% have one here.
Autofluor counter: counter-screen for toxin protease inhibitors: compound fluorescence; 360,000 compounds, 3.1% hits; compound autofluorescence counterscreen, microsphere flow cytometry; stronger effect = higher value; fluorescence intensity (no concentration beside the values); AID 624483; in the data active = fluorescence intensity above about 16000; inconclusive = no clear call, values can overlap the other calls
BoNT-F LC inh: blocks Botulinum neurotoxin F light chain protease. Multiplex microsphere protease cleavage assay, flow cytometry. inhibition, % at 10 µM. 360,000 compounds, 0.22% hits; in the data active = inhibition above about 35%, passing the limit was not always enough; inconclusive = no clear call, values can overlap the other calls; note: plate controls were buffer without enzyme for full effect and enzyme alone for no effect
BJeLR lethal: BJeLR cell viability loss; BJeLR (HRASV12) viability, CellTiter-Glo ATP luminescence, 48 h; inhibition, % (test concentration not listed); 300,000 compounds, 0.17% hits; AID 1554; in the data active = inhibition above about 50%; inconclusive = no clear call, values can overlap the other calls
SARS 3CLpro inh: SARS-CoV 3CLpro protease inhibition | P0C6X7 | inhibition, % at 6 µM | recombinant SARS-CoV 3CLpro, quenched FRET peptide cleavage | 290,000 compounds, 0.14% hits; in the data active = inhibition above about 12%
BoNT A protease: BoNT A light chain protease inhibition | multiplex microsphere protease substrate cleavage, flow cytometry | inhibition, % at 10 µM | 360,000 compounds, 0.17% hits | AID 588499; note: plate controls were buffer without enzyme for full effect and enzyme alone for no effect
Anthrax LF prot: blocks Bacillus anthracis lethal factor protease; inhibition, % at 10 µM; P15917; 360,000 compounds, 0.12% hits; multiplex microsphere protease cleavage assay, LF; note: plate controls were buffer without enzyme for full effect and enzyme alone for no effect
Starred values were filed as active, the others as inactive. Cut-off read from the data, not from the text of the source, unless noted: active = inhibition above about 30%; inconclusive = no clear call, values can overlap the other calls; inactive = below that.

What do the screens show for `CCN(C(C)=O)c1nc(CSc2nnc(NC(C)C)s2)cs1`?
Autofluor counter: 19610*; BoNT-F LC inh: 2.1; BJeLR lethal: 5.0; SARS 3CLpro inh: 0.1; BoNT A protease: inconclusive; Anthrax LF prot: 0.1

How did COc1ccc(/C=N/NC(=O)CSCC(=O)Nc2ccccc2)cc1OC do in these assays?
Autofluor counter: 19130*; BoNT-F LC inh: 11.7; BJeLR lethal: -3.5; SARS 3CLpro inh: -4.5; BoNT A protease: inconclusive; Anthrax LF prot: -13.5

How did COc1ccc(-c2ccc(CN3C(C(C)C)C(=O)N(Cc4cn(CC5CCCCC5)nn4)CCS3(=O)=O)cc2)cc1OC (stereo unspecified) do in these assays?
Autofluor counter: 3748; BoNT-F LC inh: 2.2; BoNT A protease: 0.2; Anthrax LF prot: -10.3

What do the screens show for `CCN1C(=NCC(C)C)N[C@@H](c2cccc(F)c2)C(C(=O)OC)=C1C`?
Autofluor counter: 3852; BoNT-F LC inh: 0.4; BJeLR lethal: 0.7; SARS 3CLpro inh: -4.0; BoNT A protease: 0.0; Anthrax LF prot: 4.9

Results for COC(=O)COc1ccc(S(=O)(=O)Nc2ccc3c(c2)OCCO3)cc1Cl ?
Autofluor counter: 20964*; BoNT-F LC inh: 4.8; BJeLR lethal: -3.3; SARS 3CLpro inh: 4.3; BoNT A protease: 5.2; Anthrax LF prot: -4.4

Results for Cc1nn(-c2ccccc2)c(C)c1C(=O)NCc1ccccc1F ?
Autofluor counter: 3690; BoNT-F LC inh: -5.5; BJeLR lethal: 4.5; SARS 3CLpro inh: -0.8; BoNT A protease: -7.1; Anthrax LF prot: -6.4

How did COc1ccc(NC(=O)Nc2ccc(N(C)C)cc2)cc1 do in these assays?
Autofluor counter: 18854*; BoNT-F LC inh: -23.6; BJeLR lethal: 6.7; SARS 3CLpro inh: -1.0; BoNT A protease: 3.4; Anthrax LF prot: -14.1

How did CC(C)CNC(=O)CSc1nc(-c2cccs2)cc(C(F)(F)F)n1 do in these assays?
Autofluor counter: 3637; BoNT-F LC inh: 37.7*; BJeLR lethal: 6.2; SARS 3CLpro inh: -3.8; BoNT A protease: -0.4; Anthrax LF prot: -6.6

Results for O=C(NC1CCCCC1)C(c1ccc(O)c(O)c1)N(C(=O)Cn1nnc2ccccc21)c1cccc(O)c1 (stereo unspecified) ?
Autofluor counter: 2735; BoNT-F LC inh: 17.1; BJeLR lethal: 1.0; SARS 3CLpro inh: -2.1; BoNT A protease: -1.5; Anthrax LF prot: -4.1

What do the screens show for `Cn1c(SCC(=O)N2CCOCC2)nnc1-c1ccco1`?
Autofluor counter: 6030; BoNT-F LC inh: -5.7; BJeLR lethal: -4.5; SARS 3CLpro inh: -2.6; BoNT A protease: -0.8; Anthrax LF prot: -1.3

What do the screens show for `COc1ccc(NC(=O)c2ccccc2C)cc1`?
Autofluor counter: 3987; BoNT-F LC inh: inconclusive; BJeLR lethal: 2.4; SARS 3CLpro inh: -0.1; BoNT A protease: 3.6; Anthrax LF prot: -0.9

What do the screens show for `Cc1ccc(Oc2cnc3ccccc3n2)cc1`?
Autofluor counter: 20600*; BoNT-F LC inh: -2.1; BJeLR lethal: 8.6; SARS 3CLpro inh: 8.5; BoNT A protease: inconclusive; Anthrax LF prot: -4.2

Results for O=C(NC1CCC(O)CC1)c1ccc(NS(=O)(=O)c2cccc([N+](=O)[O-])c2)cc1 (stereo unspecified) ?
Autofluor counter: 3760; BoNT-F LC inh: -6.5; BoNT A protease: -0.2; Anthrax LF prot: 5.0

Results for COc1ccc(C)cc1NC(=O)c1ccc2c(c1)OCO2 ?
Autofluor counter: 21822*; BoNT-F LC inh: 1.6; BJeLR lethal: 6.2; SARS 3CLpro inh: -3.7; BoNT A protease: 2.0; Anthrax LF prot: 0.2

How did CCc1nc(SCC(=O)N2CCCC2)c2ccccc2n1 do in these assays?
Autofluor counter: 10605; BoNT-F LC inh: 0.1; BJeLR lethal: 0.9; SARS 3CLpro inh: -0.9; BoNT A protease: 1.0; Anthrax LF prot: 0.4

What do the screens show for `N=c1ncn(C2OC(CO)C(O)C2O)c2nc(Br)[nH]c12` (stereo unspecified)?
Autofluor counter: 3612; BoNT-F LC inh: -4.7; BoNT A protease: -0.6; Anthrax LF prot: -4.5

What do the screens show for `CC(=O)NC1(C(F)(F)F)N=C2SCCN2C1=O` (stereo unspecified)?
Autofluor counter: 22076*; BoNT-F LC inh: -9.2; BJeLR lethal: 12.8; SARS 3CLpro inh: 2.4; BoNT A protease: inconclusive; Anthrax LF prot: -1.4

What do the screens show for `Cc1ccc(CNC(=O)CN2C(=O)COc3ccc(C)cc32)cc1`?
Autofluor counter: 19416*; BoNT-F LC inh: 0.6; BJeLR lethal: 1.3; SARS 3CLpro inh: 4.3; BoNT A protease: 0.9; Anthrax LF prot: -4.5

Results for C=CCn1c(SCC(N)=O)nnc1-c1cc(Br)ccc1O ?
Autofluor counter: 21322*; BoNT-F LC inh: -0.7; BJeLR lethal: -1.2; SARS 3CLpro inh: -3.2; BoNT A protease: inconclusive; Anthrax LF prot: -4.2

How did O=C(Nc1ccc2c(c1)OCCO2)C1CCN(c2nnnn2-c2ccccc2)CC1 do in these assays?
Autofluor counter: 16234*; BoNT-F LC inh: 2.8; BJeLR lethal: -2.7; SARS 3CLpro inh: -1.7; BoNT A protease: 0.7; Anthrax LF prot: 0.9

Results for CCCn1nc([N+](=O)[O-])c(C(C#N)c2nc3ccccc3o2)c(Cl)c1=O (stereo unspecified) ?
Autofluor counter: 2461; BoNT-F LC inh: -3.8; BJeLR lethal: -1.4; SARS 3CLpro inh: 6.1; BoNT A protease: 0.1; Anthrax LF prot: -2.6

Results for COC(=O)C1=C(C)NC(=O)C1(NS(=O)(=O)c1ccc(NC(C)=O)cc1)C(F)(F)F (stereo unspecified) ?
Autofluor counter: 19985*; BoNT-F LC inh: -3.9; BJeLR lethal: -7.7; SARS 3CLpro inh: 3.5; BoNT A protease: -1.8; Anthrax LF prot: -2.1

How did Clc1ccc(CSc2nnc(-c3c[nH]c4ccccc34)o2)cc1 do in these assays?
Autofluor counter: 5865; BoNT-F LC inh: -1.6; BJeLR lethal: 5.2; SARS 3CLpro inh: 0.8; BoNT A protease: 0.1; Anthrax LF prot: -3.6

What do the screens show for `CC1(Br)C(Sc2ccccc2[N+](=O)[O-])=Nc2ccccc21` (stereo unspecified)?
Autofluor counter: 5530; BoNT-F LC inh: -1.8; BoNT A protease: 0.0; Anthrax LF prot: -2.2

What do the screens show for `Clc1ccc(-n2c(SCc3nc4ccccc4[nH]3)nnc2-c2ccncc2)cc1`?
Autofluor counter: 21021*; BoNT-F LC inh: 3.5; BJeLR lethal: 0.4; SARS 3CLpro inh: -0.7; BoNT A protease: 3.8; Anthrax LF prot: 1.2

How did Cc1ccc2c(c1)N(CC(=O)N1CCCCC1)C(=O)CO2 do in these assays?
Autofluor counter: 3681; BoNT-F LC inh: 4.2; BJeLR lethal: 5.6; SARS 3CLpro inh: 0.5; BoNT A protease: 1.2; Anthrax LF prot: -7.7

Results for Cc1nn(C)c(C)c1/C=N/NC(=O)C(C)(C)Oc1ccc(Cl)cc1 ?
Autofluor counter: 24501*; BoNT-F LC inh: -1.8; BJeLR lethal: 2.5; SARS 3CLpro inh: -1.9; BoNT A protease: inconclusive; Anthrax LF prot: -4.6

Results for COC(=O)COc1ccc(S(=O)(=O)Nc2ccc3c(c2)OCCO3)cc1C ?
Autofluor counter: 3591; BoNT-F LC inh: inconclusive; BJeLR lethal: -2.3; SARS 3CLpro inh: 3.6; BoNT A protease: -3.1; Anthrax LF prot: 13.7
